From PubChem BioAssay AID1159580 (chemical genetic matrix, 2015)
The whole screen tested about 5,500 compounds, of which about 2,000 (36%) were called active. Another 18% or so got no clear call; they are omitted. Rule as the data show it: active = normalized growth mostly below about 0.91 (no sharp cut-off); inconclusive = no clear call, values can overlap the other calls; inactive = mostly above about 0.92. The list shows a part of the results.

Assay: chemical genetic growth profiling, strain panel (AID 1159580);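 also: tested at 20 µM; growth read once vehicle control cultures reached saturation at 30 °C; 1 = growth at the plate median or of vehicle wells; lower values mean less growth of the strain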
Conditions: growth OD

Measured: normalized growth

CCS(=O)(=O)CCn1c([N+](=O)[O-])cnc1C
inactive: S. cerevisiae deletion strains, locus YJR075W, strain HOC1, stronger effect = lower value 0.981 | S. cerevisiae deletion strains, locus YKL009W, strain mrt4, stronger effect = lower value 1.04 | S. cerevisiae deletion strains, locus YKL068W, stronger effect = lower value 1.02 | S. cerevisiae deletion strains, locus YKL085W, strain MDH1 (second series), stronger effect = lower value 1.04 | S. cerevisiae deletion strains, locus YKL085W, strain MDH1, stronger effect = lower value 1.04 | S. cerevisiae deletion strains, locus YKL160W, strain elf1, stronger effect = lower value 1.03 | S. cerevisiae deletion strains, locus YKL190W, strain CNB1, stronger effect = lower value 1.01 | S. cerevisiae deletion strains, locus YKR001C, strain vps1, stronger effect = lower value 1.03 | S. cerevisiae deletion strains, locus YKR026C, strain gcn3, stronger effect = lower value 0.984 | S. cerevisiae deletion strains, locus YKR091W, strain srl3, stronger effect = lower value 0.999 | S. cerevisiae deletion strains, locus YLL001W, strain dnm1, stronger effect = lower value 0.993 | S. cerevisiae deletion strains, locus YLL026W, stronger effect = lower value 1.01 | S. cerevisiae deletion strains, locus YLL041C, strain sdh2, stronger effect = lower value 0.993 | S. cerevisiae deletion strains, locus YLR027C, strain aat2, stronger effect = lower value 0.997 | S. cerevisiae deletion strains, locus YLR039C, strain RIC1, stronger effect = lower value 1.07 | S. cerevisiae deletion strains, locus YLR058C, strain SHM2, stronger effect = lower value 1.01 | S. cerevisiae deletion strains, locus YLR102C, strain apc9, stronger effect = lower value 1.01 | S. cerevisiae deletion strains, locus YLR113W, strain HOG1, stronger effect = lower value 0.938 | S. cerevisiae deletion strains, locus YLR221C, strain rsa3, stronger effect = lower value 0.989 | S. cerevisiae deletion strains, locus YLR258W, strain gsy2, stronger effect = lower value 1.01 | S. cerevisiae deletion strains, locus YLR262C, strain YPT6 (second series), stronger effect = lower value 0.967 | S. cerevisiae deletion strains, locus YLR262C, strain YPT6, stronger effect = lower value 1.1 | S. cerevisiae deletion strains, locus YLR268W, strain sec22, stronger effect = lower value 1.01 | S. cerevisiae deletion strains, locus YLR320W, strain mms22, stronger effect = lower value 0.972 | S. cerevisiae deletion strains, locus YLR330W, strain CHS5, stronger effect = lower value 1.01 | S. cerevisiae deletion strains, locus YLR342W, strain FKS1 (second series), stronger effect = lower value 1.06 | S. cerevisiae deletion strains, locus YLR342W, strain FKS1, stronger effect = lower value 1.02 | S. cerevisiae deletion strains, locus YLR357W, strain rsc2, stronger effect = lower value 0.999 | S. cerevisiae deletion strains, locus YLR370C, strain arc18, stronger effect = lower value 1 | S. cerevisiae deletion strains, locus YLR371W, strain rom2, stronger effect = lower value 1.01 | S. cerevisiae deletion strains, locus YLR384C, strain iki3, stronger effect = lower value 1.01 | S. cerevisiae deletion strains, locus YLR418C, strain cdc73, stronger effect = lower value 1.03 | S. cerevisiae deletion strains, locus YML016C, strain PPZ1, stronger effect = lower value 1.01 | S. cerevisiae deletion strains, locus YML032C, strain rad52, stronger effect = lower value 1.03 | S. cerevisiae deletion strains, locus YML120C, strain ndi1, stronger effect = lower value 1 | S. cerevisiae deletion strains, locus YML124C, strain tub3, stronger effect = lower value 1 | S. cerevisiae deletion strains, locus YMR058W, strain fet3, stronger effect = lower value 1 | S. cerevisiae deletion strains, locus YMR078C, strain ctf18, stronger effect = lower value 1.01 | S. cerevisiae deletion strains, locus YMR125W, strain sto1, stronger effect = lower value 0.976 | S. cerevisiae deletion strains, locus YMR129W, stronger effect = lower value 0.98 | S. cerevisiae deletion strains, locus YMR205C, strain PFK2, stronger effect = lower value 0.988 | S. cerevisiae deletion strains, locus YMR223W, strain ubp8, stronger effect = lower value 1.04 | S. cerevisiae deletion strains, locus YMR231W, strain pep5, stronger effect = lower value 0.991 | S. cerevisiae deletion strains, locus YMR263W, strain SAP30, stronger effect = lower value 1.02 | S. cerevisiae deletion strains, locus YMR307W, strain GAS1, stronger effect = lower value 1.21 | S. cerevisiae deletion strains, locus YNL067W, strain RPL9B, stronger effect = lower value 1.02 | S. cerevisiae deletion strains, locus YNL071W, strain lat1, stronger effect = lower value 0.982 | S. cerevisiae deletion strains, locus YNL128W, strain TEP1, stronger effect = lower value 1.02 | S. cerevisiae deletion strains, locus YNL153C, strain GIM3, stronger effect = lower value 1.01 | S. cerevisiae deletion strains, locus YNL183C, strain NPR1, stronger effect = lower value 0.915 | S. cerevisiae deletion strains, locus YNL209W, strain ssb2, stronger effect = lower value 0.987 | S. cerevisiae deletion strains, locus YNL233W, strain BNI4, stronger effect = lower value 1.02 | S. cerevisiae deletion strains, locus YNL248C, strain rpa49, stronger effect = lower value 1.01 | S. cerevisiae deletion strains, locus YNL250W, strain rad50, stronger effect = lower value 1.02 | S. cerevisiae deletion strains, locus YNL271C, strain bni1, stronger effect = lower value 1.02 | S. cerevisiae deletion strains, locus YNL298W, strain CLA4, stronger effect = lower value 1.03 | S. cerevisiae deletion strains, locus YNL307C, strain MCK1, stronger effect = lower value 1.05 | S. cerevisiae deletion strains, locus YNL322C, strain KRE1 (second series), stronger effect = lower value 1.01 | S. cerevisiae deletion strains, locus YNL322C, strain KRE1, stronger effect = lower value 1.01 | S. cerevisiae deletion strains, locus YNR049C, strain mso1, stronger effect = lower value 0.997 | S. cerevisiae deletion strains, locus YNR052C, strain pop2, stronger effect = lower value 1.01 | S. cerevisiae deletion strains, locus YOL006C, strain TOP1, stronger effect = lower value 1.04 | S. cerevisiae deletion strains, locus YOL012C, strain htz1 0.976 | S. cerevisiae deletion strains, locus YOL147C, strain pex11, stronger effect = lower value 1 | S. cerevisiae deletion strains, locus YOR001W, strain rrp6, stronger effect = lower value 0.971 | S. cerevisiae deletion strains, locus YOR061W, strain CKA2, stronger effect = lower value 1.01 | S. cerevisiae deletion strains, locus YOR069W, strain VPS5, stronger effect = lower value 1 | S. cerevisiae deletion strains, locus YOR070C, strain gyp1, stronger effect = lower value 1.01 | S. cerevisiae deletion strains, locus YOR080W, strain dia2, stronger effect = lower value 1.01 | S. cerevisiae deletion strains, locus YOR083W, strain WHI5, stronger effect = lower value 1 | S. cerevisiae deletion strains, locus YOR106W, strain vam3, stronger effect = lower value 1.02 | S. cerevisiae deletion strains, locus YOR136W, strain idh2, stronger effect = lower value 1.02 | S. cerevisiae deletion strains, locus YOR144C, strain elg1, stronger effect = lower value 1.01 | S. cerevisiae deletion strains, locus YOR184W, strain ser1, stronger effect = lower value 1.07 | S. cerevisiae deletion strains, locus YOR231W, strain MKK1, stronger effect = lower value 0.962 | S. cerevisiae deletion strains, locus YOR265W, strain rbl2, stronger effect = lower value 0.994 | S. cerevisiae deletion strains, locus YOR270C, strain vph1, stronger effect = lower value 0.977 | S. cerevisiae deletion strains, locus YOR290C, strain snf2, stronger effect = lower value 1.02 | S. cerevisiae deletion strains, locus YOR316C, strain cot1, stronger effect = lower value 1.02 | S. cerevisiae deletion strains, locus YPL051W, strain arl3, stronger effect = lower value 1.03 | S. cerevisiae deletion strains, locus YPL055C, strain LGE1, stronger effect = lower value 1.06 | S. cerevisiae deletion strains, locus YPL078C, strain atp4, stronger effect = lower value 1.01 | S. cerevisiae deletion strains, locus YPL106C, strain sse1, stronger effect = lower value 0.994 | S. cerevisiae deletion strains, locus YPL240C, strain hsp82, stronger effect = lower value 0.991 | S. cerevisiae deletion strains, locus YPL241C, strain CIN2, stronger effect = lower value 1.01 | S. cerevisiae deletion strains, locus YPL256C, strain CLN2, stronger effect = lower value 0.973 | S. cerevisiae deletion strains, locus YPR119W, strain clb2, stronger effect = lower value 1 | S. cerevisiae deletion strains, locus YPR141C, strain kar3, stronger effect = lower value 1.02 | S. cerevisiae deletion strains, locus YPR163C, strain tif3, stronger effect = lower value 1.01 | S. cerevisiae deletion strains, locus YPR167C, strain met16, stronger effect = lower value 1.02 | S. cerevisiae deletion strains, strain wtn01, stronger effect = lower value 1 | S. cerevisiae strains, strain wild type, stronger effect = lower value 1.05
